Assay results from PubChem BioAssay (Tox21).
Where “and” joins values, the source holds several entries; their conditions need not be identical. Equal entries are not always repeated. Results filed as inconclusive are left out. Some structures have more than one record in an assay (separate samples or runs), and their calls can disagree. Calls of active or inactive are those of the source. Unless noted, calls follow the shape of the dose curve; as a rule, active = well fitted curve in the direction sought with a large enough effect in the repeat runs; inconclusive = weak or mixed curves; inactive = no such curve, though single readings can be large; an effect the other way counts as inactive or inconclusive.

Experiments:
[1] = qHTS assay to identify small molecule agonists of the RXR signaling pathway - cell viability counter screen (AID 1159529); also: nearly all actives have a fitted effect of over 50% in size; also: potency is read from the fitted curve at half-maximal effect
Outline: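 Counter screen: CellTiter-Glo luminescence. Cells: RXR-alpha-UAS-bla HEK 293T. Medium: 2% charcoal-stripped FBS. Treatment: 16 h, 37 C. Reagent incubation: 30 min, RT.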

[2] = qHTS assay to identify small molecule antagonists of the retinoic acid receptor (RAR) signaling pathway (AID 1159552; also: nearly all actives have a fitted effect of over 50% in size; also: potency is read from the fitted curve at half-maximal effect)
Outline: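 Antagonism of retinol-induced RARE reporter activity was measured in C3RL4 cells. Exposure to compounds and 1 uM final retinol lasted 6 hr at 37 C, with luminescence as endpoint.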

[3] = target: Luciferin 4-monooxygenase (Photinus pyralis) (UniProt P08659); test: qHTS assay to identify small molecule inhibitors of firefly luciferase (AID 1224835); also: nearly all actives have a fitted effect of over 25% in size; also: potency is read from the fitted curve at half-maximal effect
Outline: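 Quantitative HTS format; KM concentrations of both substrates. Purified P. pyralis FLuc activity quantified from luminescence images.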

[4] = qHTS assay to identify small molecule agonists of the constitutive androstane receptor (CAR) signaling pathway - cell viability counter screen (AID 1224836); also: nearly all actives have a fitted effect of over 45% in size; also: potency is read from the fitted curve at half-maximal effect
Outline: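 Double-stable HepG2 hepatoma cells (hCAR plus CYP2B6-2.2kb) are treated for 23 h at 37 C with test compounds in 15-point concentration series. PK11195 at 0.75 uM final is co-added. Cell viability is quantified by CellTiter-Fluor.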

[5] = qHTS assay to identify small molecule antagonists of the constitutive androstane receptor (CAR) signaling pathway - cell viability counter screen (AID 1224837); also: nearly all actives have a fitted effect of over 45% in size; also: potency is read from the fitted curve at half-maximal effect
Outline: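 HepG2 cells stably carrying hCAR and CYP2B6-2.2kb reporter, stimulated with 50 nM CITCO and compounds at 15 concentrations for 23 h at 37 C. Viability measured by CellTiter-Fluor fluorescence.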

[6] = target: Nuclear receptor subfamily 1 group I member 3 (Homo sapiens) (UniProt Q14994); test: qHTS assay to identify small molecule antagonists of the constitutive androstane receptor (CAR) signaling pathway (AID 1224838); also: nearly all actives have a fitted effect of over 40% in size; also: potency is read from the fitted curve at half-maximal effect
Outline: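 HepG2 cells stably carrying hCAR and a CYP2B6-2.2kb luciferase reporter, seeded 4 hrs before compound (15 concentrations). Stimulated with 50 nM CITCO for 24 hr at 37 C. ONE-Glo luminescence read after 30 min at room temperature.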

[7] = qHTS assay to identify small molecule antagonists of the estrogen related receptor signaling pathway with the pleiotropic PPARgamma coactivator (PGC) from Tox21 10K library - cell viability counter screen (AID 1224840; active = well fitted cell-killing curve with a large enough effect in the repeat runs, not every such curve was filed as active; also: nearly all actives have a fitted effect of over 40% in size; also: potency is read from the fitted curve at half-maximal effect)
Outline: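 PGC/ERR cells (2,000/well) plated 6 h, then compound-treated for 17.5 h at 37 C. Viability measured by CellTiter-Fluor fluorescence after 30 min at 37 C, multiplexed with the pathway assay.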

[8] = qHTS assay to identify small molecule antagonists of the estrogen related receptor signaling pathway with the pleiotropic PPARgamma coactivator (PGC) from Tox21 10K library (AID 1224841; call rule not given here; also: actives are mostly falling curves and most rising ones were filed inactive; nearly all actives have a fitted effect of over 50% in size; also: potency is read from the fitted curve at half-maximal effect)
Outline: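 PGC/ERR cell line, 2,000 cells/well, pre-incubated 6 hours at 37 C, then exposed to compounds for 18 hours at 37 C; luciferase read with One-Glo luminescence after 30 min at room temperature.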

[9] = qHTS assay to identify small molecule agonists of the estrogen related receptor signaling pathway with the pleiotropic PPARgamma coactivator (PGC) from Tox21 10K library (AID 1224842); also: nearly all actives have a fitted effect of over 15% in size; also: potency is read from the fitted curve at half-maximal effect; as to activation: % is scaled to controls: 0 for no effect and ±100 for the full control effect
Outline: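 PGC/ERR reporter cells (NTP line) were seeded 2,000 per well, rested 6 h at 37 C/5% CO2, then pin-dosed with compounds in DMSO for 18 h at 37 C; luciferase read by One-Glo luminescence after 30 min at room temperature.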

[10] = qHTS assay to identify small molecule antagonists of the estrogen related receptor (ERR) signaling pathway from Tox21 library - cell viability counter screen (AID 1224834); also: nearly all actives have a fitted effect of over 30% in size; also: potency is read from the fitted curve at half-maximal effect
Outline: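 ERR reporter cells, 2,000 per well, rested 6 h, then exposed to compound in DMSO for 17.5 hours at 37 C. Viability read as fluorescence after 30 min with CellTiter-Fluor.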

[11] = target: Nuclear receptor subfamily 1 group I member 3 (Homo sapiens) (UniProt Q14994); test: qHTS assay to identify small molecule agonists of the constitutive androstane receptor (CAR) signaling pathway (AID 1224839); also: nearly all actives have a fitted effect of over 15% in size; also: potency is read from the fitted curve at half-maximal effect; as to activation: series mostly up to about 92 µM; % is scaled to controls: 0 for no effect and ±100 for the full control effect
Outline: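 Readout: firefly luciferase luminescence via ONE-Glo. System: HepG2 double-stable for hCAR and CYP2B6-2.2kb. Conditions: 15-point compound titration, PK11195 at 0.75 uM final, 24 h incubation.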

[12] = target: Thyrotropin receptor (Homo sapiens) (UniProt P16473); test: qHTS assay to identify small molecule agonists of the thyroid stimulating hormone receptor (TSHR) signaling pathway (AID 1224843; calls by dose curve; also: nearly all actives have a fitted effect of over 45% in size; also: potency is read from the fitted curve at half-maximal effect)
Outline: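 TSHR-expressing HEK293 cells (800 per well) were exposed to compounds for 30 min at room temperature. cAMP was then detected by HTRF competition with cAMP-d2 and anti-cAMP cryptate, read after 1 h at room temperature. Fifteen concentrations, triplicate.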

[13] = qHTS assay to identify small molecule agonists of the retinoic acid receptor (RAR) signaling pathway (AID 1159553); also: potency is read from the fitted curve at half-maximal effect
Outline: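 C3RL4 RARE-luciferase cells were seeded at 1,000/well and grown overnight at 37 C, then exposed to compounds for 6 hr at 37 C, 5% CO2. Luciferase reagent was added and luminescence was read after 30 min at room temperature.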

[14] = qHTS assay to identify small molecule antagonists of the estrogen related receptor (ERR) signaling pathway (AID 1224819; also: potency is read from the fitted curve at half-maximal effect; nearly all actives have a fitted effect of over 50% in size)
Outline: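 ERR reporter cell line (NTP) plated at 2,000 cells/well, settled 6 h at 37C/5% CO2, then exposed to LOPAC compounds for 18 h at 37C. One-Glo luciferase luminescence read after 30 min at room temperature.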

[15] = qHTS assay to identify small molecule agonists of the estrogen related receptor (ERR) signaling pathway (AID 1224820); also: % is scaled to controls: 0 for no effect and ±100 for the full control effect
Outline: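 Quantitative HTS of the LOPAC library used NTP ERR reporter cells treated 18 h at 37 C. Signal is luminescence after One-Glo addition and a 30 min room-temperature incubation.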

[16] = tested on: estrogen-related receptor alpha (ERRalpha) with PGC-1alpha coactivator, human; test: qHTS assay to identify small molecule antagonists of the estrogen related receptor signaling pathway with the pleiotropic PPARgamma coactivator (PGC) (AID 1224821; calls by dose curve)
Outline: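 Quantitative HTS for antagonism: PGC/ERR cells received compounds after 6 h attachment and were incubated 18 h at 37 C, with luminescence (One-Glo) as the endpoint.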

[17] = qHTS assay to identify small molecule agonists of the estrogen related receptor signaling pathway with the pleiotropic PPARgamma coactivator (PGC) (AID 1224823); also: % is scaled to controls: 0 for no effect and ±100 for the full control effect
Outline: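 Cell-based luciferase assay in the NTP-supplied PGC/ERR line, 2,000 cells/well; 18 h compound exposure at 37 C, luminescence after One-Glo.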

Luciferin 4-monooxygenase (Photinus pyralis), sequence (P08659 whole entry, looked up): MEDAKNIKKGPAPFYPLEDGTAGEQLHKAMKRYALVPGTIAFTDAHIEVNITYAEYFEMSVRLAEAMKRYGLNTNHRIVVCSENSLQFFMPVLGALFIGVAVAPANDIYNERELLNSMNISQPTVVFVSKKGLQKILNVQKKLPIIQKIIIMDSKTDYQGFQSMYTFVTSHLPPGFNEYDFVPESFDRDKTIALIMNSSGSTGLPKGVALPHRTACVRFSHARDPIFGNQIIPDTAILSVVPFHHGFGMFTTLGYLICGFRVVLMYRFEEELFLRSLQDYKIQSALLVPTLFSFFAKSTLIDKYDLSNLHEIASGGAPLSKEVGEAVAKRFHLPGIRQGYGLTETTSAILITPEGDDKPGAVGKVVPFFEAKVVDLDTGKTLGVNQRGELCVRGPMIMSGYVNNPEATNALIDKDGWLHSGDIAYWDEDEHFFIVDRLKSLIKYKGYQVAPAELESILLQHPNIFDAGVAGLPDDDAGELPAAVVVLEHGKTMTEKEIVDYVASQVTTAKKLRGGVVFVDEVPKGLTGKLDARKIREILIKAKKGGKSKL
Thyrotropin receptor (Homo sapiens), sequence (P16473 whole entry, looked up): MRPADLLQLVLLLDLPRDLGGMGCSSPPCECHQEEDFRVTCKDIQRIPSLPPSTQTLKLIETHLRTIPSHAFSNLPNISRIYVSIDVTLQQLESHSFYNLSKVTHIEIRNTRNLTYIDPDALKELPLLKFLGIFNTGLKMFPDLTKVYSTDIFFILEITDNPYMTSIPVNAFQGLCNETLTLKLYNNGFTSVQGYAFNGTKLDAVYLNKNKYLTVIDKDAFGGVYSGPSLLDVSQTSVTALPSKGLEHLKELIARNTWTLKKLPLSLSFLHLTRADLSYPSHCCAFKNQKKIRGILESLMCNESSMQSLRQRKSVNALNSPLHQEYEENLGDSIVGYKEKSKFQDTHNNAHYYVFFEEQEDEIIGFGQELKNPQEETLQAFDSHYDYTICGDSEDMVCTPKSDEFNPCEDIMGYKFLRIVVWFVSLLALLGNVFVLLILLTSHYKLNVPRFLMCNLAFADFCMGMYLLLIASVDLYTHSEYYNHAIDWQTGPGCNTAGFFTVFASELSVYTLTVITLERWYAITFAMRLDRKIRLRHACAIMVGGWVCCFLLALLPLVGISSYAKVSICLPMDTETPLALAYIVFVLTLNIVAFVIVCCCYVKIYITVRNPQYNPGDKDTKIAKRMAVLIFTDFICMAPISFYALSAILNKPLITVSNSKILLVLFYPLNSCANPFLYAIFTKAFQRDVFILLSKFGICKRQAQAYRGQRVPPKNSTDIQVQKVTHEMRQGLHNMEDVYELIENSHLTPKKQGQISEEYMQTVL
Nuclear receptor subfamily 1 group I member 3 (Homo sapiens), sequence (Q14994 whole entry, looked up): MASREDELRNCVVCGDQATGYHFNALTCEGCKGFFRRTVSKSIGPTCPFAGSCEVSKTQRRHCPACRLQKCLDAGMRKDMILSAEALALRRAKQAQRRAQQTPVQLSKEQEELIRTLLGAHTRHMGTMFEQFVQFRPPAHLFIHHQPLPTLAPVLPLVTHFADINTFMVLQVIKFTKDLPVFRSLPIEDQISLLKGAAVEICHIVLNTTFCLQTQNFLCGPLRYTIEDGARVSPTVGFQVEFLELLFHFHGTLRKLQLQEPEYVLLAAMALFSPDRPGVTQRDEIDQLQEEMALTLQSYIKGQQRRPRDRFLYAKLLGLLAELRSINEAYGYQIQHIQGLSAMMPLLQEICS

CC[C@H](C)[C@H]1O[C@]2(C=C[C@@H]1C)C[C@@H]1C[C@@H](C/C=C(\C)[C@@H](O[C@H]3C[C@H](OC)[C@@H](O[C@H]4C[C@H](OC)[C@@H](O)[C@H](C)O4)[C@H](C)O3)[C@@H](C)/C=C/C=C3\CO[C@@H]4[C@H](O)C(C)=C[C@@H](C(=O)O1)[C@]34O)O2
active: Potency [1] 16.3 µM | Potency [2] 32.2 µM | Potency [4] 32.2 µM | Potency [5] 32.2 µM | Potency [6] 40.5 µM | Potency [7] 28.7 µM | Potency [8] 7.2 µM
inactive: Potency [3] | Potency [9]

CCCCN(CCCC)C(=S)[S-].CCCCN(CCCC)C(=S)[S-].[Zn+2]
active: Potency [1] 4.36 µM | Potency [10] 15.3 µM | Potency [4] 21.7 µM | Potency [5] 21.7 µM | Potency [7] 13.7 µM
inactive: Potency [3]

Cc1cc(C(C)(C)c2cc(C)c(O)c(C)c2)cc(C)c1O
active: Potency [1] 47.4 µM | Potency [2] 52.7 µM | Potency [11] 4.69 µM | Potency [12] 33.2 µM
inactive: Potency [3] | Potency [6] | Potency [9]

CC(=O)/C=C/c1ccc2c(c1)OCO2
active: Potency [3] 45 µM
inactive: Potency [1] | Potency [2] | Potency [4] | Potency [5] | Potency [6] | Potency [11] | Potency [9]

CN(C)C(=S)S
active: Potency [1] 1.22 µM and 43.6 µM | Potency [10] 9.89 µM and 3.83 µM and 13.7 µM | Potency [4] 19.7 µM and 6.81 µM and 27.3 µM | Potency [5] 27.9 µM and 7.64 µM and 27.3 µM | Potency [7] 2.15 µM and 12.2 µM

C=CCOC(N)=O
inactive: Potency [1] | Potency [2] | Potency [10] | Potency [3] | Potency [4] | Potency [5] | Potency [6] | Potency [11] | Potency [7] | Potency [8] | Potency [9] | Potency [12]

COc1cccc2c1C(=O)c1c(O)c3c(c(O)c1C2=O)C[C@@](O)(C(=O)CO)CC3OC1CC(N2CCOC(OC)C2)C(O)C(C)O1 (some centres undefined)
active: Potency [2] 0.106 µM | Potency [4] 0.119 µM | Potency [5] 0.106 µM | Potency [6] 0.0298 µM | Potency [8] 0.266 µM
inactive: Potency [1] | Potency [11] | Potency [7] | Potency [9] | Potency [12]

CC(C)CC(C)N (centres undefined)
inactive: Potency [1] | Potency [10] | Potency [3] | Potency [5] | Potency [7] | Potency [8] | Potency [9] | Potency [12]

O=C(NC(=O)c1c(F)cccc1F)Nc1cc(Cl)c(OC(F)(F)C(F)F)c(Cl)c1
inactive: Potency [1] | Potency [10] | Potency [3] | Potency [4] | Potency [5] | Potency [6] | Potency [7] | Potency [12]
active: Potency [11] 2.17 µM

c1ccc(Nc2ccc3ccccc3c2)cc1
inactive: Potency [2] | Potency [10] | Potency [4] | Potency [5] | Potency [6] | Potency [7] | Potency [8]
active: Potency [1] 43.4 µM | Potency [13] 3.05 µM and 8.63 µM | Potency [3] 22.3 µM and 31.7 µM | Potency [11] 30.5 µM and 48.6 µM | Potency [9] 27.1 µM and 30.6 µM | Potency [12] 48.3 µM

COCC(=O)N(c1c(C)cccc1C)[C@H](C)C(=O)OC
inactive: Potency [1] | Potency [2] | Potency [10] | Potency [3] | Potency [4] | Potency [5] | Potency [6] | Potency [11] | Potency [7] | Potency [8] | Potency [9] | Potency [12]

C[CH2][Hg][N]1C(=O)C2C(C1=O)C1(Cl)C(Cl)=C(Cl)C2(Cl)C1(Cl)Cl (centres undefined)
active: Potency [1] 4.14 µM | Potency [2] 11.6 µM | Potency [10] 13 µM | Potency [3] 5.35 µM | Potency [5] 13 µM | Potency [6] 11.6 µM | Potency [7] 13 µM
inactive: activation [11] -23.5% [at 19 µM] | activation [12] -16.4% [at 19 µM]

COc1cc(N)c(Cl)cc1C(=O)NC1CN2CCC1CC2 (centres undefined)
inactive: Potency [1] | Potency [10] | Potency [3] | Potency [4] | Potency [5] | Potency [6] | Potency [11] | Potency [7] | Potency [12]

Cn1[nH]nnc1=S
active: Potency [3] 22.4 µM
inactive: Potency [1] | Potency [2] | Potency [4] | Potency [5] | Potency [6] | Potency [11] | Potency [7] | Potency [12]

ClCc1ccccc1CCl
inactive: Potency [1] | Potency [2] | Potency [3] | Potency [4] | Potency [5] | Potency [6] | Potency [7] | Potency [12]

CC(C)CC(C)Nc1ccc(Nc2ccccc2)cc1 (centres undefined)
inactive: Potency [13] | Potency [9]
active: Potency [1] 54 µM | Potency [10] 60.1 µM | Potency [3] 39.3 µM | Potency [7] 67.4 µM | Potency [8] 60.1 µM

CCCN(CC)CC1COC2(CCC(C(C)(C)C)CC2)O1 (centres undefined)
inactive: Potency [1] | Potency [2] | Potency [13] | Potency [10] | Potency [3] | Potency [4] | Potency [5] | Potency [6] | Potency [11] | Potency [7] | Potency [12]

O=[N+]([O-])c1cc(Cl)ccc1Cl
inactive: Potency [1] | Potency [2] | Potency [10] | Potency [3] | Potency [4] | Potency [5] | Potency [6] | Potency [7] | Potency [12]

CC(C)[C@H](C(=O)O[C@H](C#N)c1cccc(Oc2ccccc2)c1)c1ccc(Cl)cc1
inactive: Potency [1] | Potency [10] | Potency [3] | Potency [4] | Potency [5] | Potency [7]

CC(C)OC(=O)C(O)(c1ccc(Cl)cc1)c1ccc(Cl)cc1
inactive: Potency [3] | Potency [4] | Potency [5] | Potency [6] | Potency [7]
active: Potency [1] 38.9 µM | Potency [2] 43.3 µM | Potency [12] 48.6 µM

O=c1[nH]c2ccccc2n1C1CCN(CCCC(c2ccc(F)cc2)c2ccc(F)cc2)CC1
24.3 µM (active) and inactive: Potency [7]
active: Potency [1] 21.9 µM and 23.9 µM | Potency [2] 61.1 µM | Potency [14] 11.9 µM | Potency [16] 16.2 µM | Potency [4] 54.5 µM | Potency [5] 54.5 µM | Potency [8] 27.3 µM and 26.6 µM
inactive: Potency [13] | outcome [15] | outcome [17] | Potency [3] | Potency [9] | Potency [12]
